An excerpt weighted towards active compounds, which were near 0.93% of everything screened.
CtBP-E1A blk: qHTS Assay for Inhibitors of the CtBP/E1A Interaction; CtBP / adenovirus E1A interaction (AlphaScreen); AlphaScreen GST-E1A/His-CtBP binding, 1536-well; active compounds read low; activity change, % (no concentration beside the values); 340,000 tested, 0.49% active
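In 5 uL wells, 23 nL compound meets equimolar GST-E1A and His-CtBP (5X stock 125 nM each) for 2 h, 37 °C. Beads (5X, 50 ug/mL) then 1 h, 37 °C, dark.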
Six1-Eya2 inh: qHTS Assay for Inhibitors of the Six1/Eya2 Interaction; activity change, % (no concentration beside the values); AID 651725, 2012; Homeobox protein SIX1 (Homo sapiens) + Protein phosphatase EYA2 (Homo sapiens), …; 360,000 tested, 0.56% active; AlphaScreen GST-Six1/His-Eya2 binding, biochemical; active compounds read low
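AlphaScreen luminescence read after one hour at 37 °C in darkness. Pin-transferred compounds met GST-Six1 and His-Eya2 protein (5X stock 250 nM/500 nM) plus glutathione donor and Ni-chelate acceptor beads (5X, 50 ug/mL).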
PKM2 activator: qHTS Assay for Activators of Human Muscle isoform 2 Pyruvate Kinase; Pyruvate kinase PKM (Homo sapiens), P14618; purified PKM2, Kinase-Glo ATP luminescence, activation; response scale: 0% is enzyme alone, no compound; Potency, µM (highest dose often 57.5 µM), without a hit: top-dose activation, usual class: activators; 260,000 tested, 0.34% active; AID 1631, 2009; active = well fitted activation curve with a large enough effect; inconclusive = small, poorly fitted or top-dose-only effect; inactive = no such curve, though single readings can be large or run the other way; also: potency is read from the fitted curve at half-maximal effect; nearly all actives have a fitted effect of over 55% in size
Target sequence (P14618 whole entry, looked up, canonical isoform): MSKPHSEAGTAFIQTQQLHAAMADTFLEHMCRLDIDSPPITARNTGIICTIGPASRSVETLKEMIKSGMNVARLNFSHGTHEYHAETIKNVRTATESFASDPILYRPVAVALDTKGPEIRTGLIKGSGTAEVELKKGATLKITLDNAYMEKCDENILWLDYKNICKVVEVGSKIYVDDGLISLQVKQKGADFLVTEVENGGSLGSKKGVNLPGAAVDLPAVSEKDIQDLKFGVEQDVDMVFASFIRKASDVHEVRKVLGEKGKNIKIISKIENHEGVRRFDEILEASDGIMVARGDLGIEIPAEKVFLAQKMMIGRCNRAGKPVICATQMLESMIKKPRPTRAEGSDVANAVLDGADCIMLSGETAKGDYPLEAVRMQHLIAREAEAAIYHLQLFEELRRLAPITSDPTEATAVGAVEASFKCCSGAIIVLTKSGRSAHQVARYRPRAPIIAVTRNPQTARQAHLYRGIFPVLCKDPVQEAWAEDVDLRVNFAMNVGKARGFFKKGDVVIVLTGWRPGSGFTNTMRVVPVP
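Kinase-Glo luminescence reports ATP generated from ADP (0.1 mM) and PEP (0.5 mM) by purified hPK-M2 after 1 h at room temperature, pH 7.2 imidazole buffer; intermediate enzyme activity allows detecting inhibitors and activators.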
MBNL1 CUG block: qHTS Assay for Inhibitors of MBNL1-poly(CUG) RNA binding; Muscleblind-like protein 1 (Homo sapiens), Q9NR56; TR-FRET MBNL1-His/biotin-(CUG)12 binding, 665/545 ratio; Potency, µM (highest dose often 57.5 µM), inactives show at the top dose activity change, negative = inhibition, usual class: inhibitors; 280,000 tested, 0.036% active; AID 2675, 2010; active = well fitted inhibition curve with a large enough effect in the signal ratio, with a control signal flat, not every such curve was filed as active; inconclusive = small, poorly fitted or top-dose-only effect, or effect the other way, or a change in a side signal; inactive = no such curve, though single readings can be large or run the other way; the % refers to the signal ratio; also: potency is read from the fitted curve at half-maximal effect
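His-tagged MBNL1 binding to biotinylated (CUG)12 RNA was measured by TR-FRET using terbium anti-His antibody (0.055 ng/ul final) and streptavidin-XL665 (5 nM final). Compounds were titrated 92 nM to 58 uM; 60 min at room temperature.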
Active calls of the source: *; ? = inconclusive; . = no result given; [ ] = dose if it differs, or a comment. Rule as the data show it, unless noted: active = activity change below about -65%; inconclusive = mostly about -30% to -63%; inactive = weaker than that. % is scaled to controls: 0 for no effect and ±100 for the full control effect.

SMILES | CtBP-E1A blk | Six1-Eya2 inh | PKM2 activator | MBNL1 CUG block
CCCCNc1nc(C)nc2c1nc(-c1ccccc1)n2C1CCN(Cc2ccccc2)C1 (configuration not stated) | . | . | -2.6% | .
COc1cc(/C=C(\C#N)c2nc3ccc(C)cc3[nH]2)cc([N+](=O)[O-])c1O | -74.6* | -72.8* | ? | ?
O=C(Cc1ccccc1)NC1CCN(S(=O)(=O)c2cccc(F)c2)CC1 | -10.0 | 2.9 | 28.2µM* | -8.6%
CCCCCCN(C(=O)CCCCCN1C(=O)NC(c2ccccc2-c2ccccc2)C(C(=O)OCc2ccccc2)=C1C)C(C(=O)NCCCC)c1ccc(OCC(=O)OC)c(C(=O)OC)c1 (configuration not stated) | . | . | 10.4% | .
O=C1C=CC(=O)c2c(O)c(CO)c(CO)c(O)c21 | -2.0 | -69.6* | . | .
COc1cccc(C(O)c2nc(-c3cccc(C(F)(F)F)c3)cs2)c1 (configuration not stated) | 12.6 | 3.4 | . | .
Cc1ccc(C2=CC(C)(c3ccc(C)cc3)Nc3nc(C(F)(F)F)nn32)cc1 (configuration not stated) | -2.6 | 5.7 | -1.8% | -0.7%
CC(=O)CCc1oc2c([N+](=O)[O-])cccc2c1-c1ccc(C)o1 | -19.3 | -22.1 | 10µM* | ?
CC(C)NC(=O)NC(=O)CSc1ncc(C(F)(F)F)cc1Cl | 2.2 | -0.7 | 14.1µM* | 1.9%
O=[N+]([O-])c1ccc(/C=N/Nc2nc(N3CCCC3)nc(N3CCCC3)n2)o1 | -1.8 | -10.0 | 3.2% | ?
CC1C=CC=CC=CC=CC=CC=CC=CC(OC2OC(C)C(O)C(N)C2O)CC2OC(O)(CC(O)CC(O)C(O)CCC(O)CC(O)CC(=O)OC(C)C(C)C1O)CC(O)C2C(=O)O (configuration not stated) | 0.0 | -75.0* | . | .
COc1ccc(C2C3=C(CC(c4ccco4)CC3=O)Nc3ccccc3N2C(C)=O)cc1 (configuration not stated) | 1.3 | -3.9 | -0.1% | 2.7%
CCCC(=O)NC(c1ccccc1Cl)c1ccc2cccnc2c1O (configuration not stated) | ? | -84.9* | 3.9% | 9.1%
COc1ccc(OC(=O)/C=C/c2ccc([N+](=O)[O-])cc2)cc1 | -87.0* | -19.5 | . | 2.8%
O=C(C(=O)N1CCC(Cc2ccccc2)CC1)c1ccccc1 | 3.1 | -1.1 | . | .
CCCCCCCCN1C(=O)[C@H](CC(=O)N2CCCC2)C[C@@]2(C(=O)OC)CC(C)(C)CC=C12 | -5.0 | 0.1 | . | .
CNc1nc(Nc2ccc(C)cc2C)c2sccc2n1 | 2.5 | -4.4 | . | .
CCOc1ccccc1N1CCN(C(=O)c2ccc(S(=O)(=O)Nc3ccccc3)cc2)CC1 | . | -7.6 | . | .
Cc1cccc(C)c1NC(=O)C1C(c2ccc3c(c2)OCO3)=Nc2ccccc2N1C(=O)c1cccc2ccccc12 (configuration not stated) | -3.1 | -20.7 | . | .
COc1ccc(S(=O)(=O)NNC(=O)C(=O)NNc2ccccn2)cc1 | ? | -90.8* | 10.9% | .
Cn1c(CSCc2ccc(Cl)cc2Cl)n[nH]c1=S | 3.3 | 0.9 | 28.2µM* | -1.4%
Cc1ccc(NC(=S)N=Nc2c(O)[nH]c3ccccc23)cc1 | -15.0 | -9.5 | 1.9% | 5.4%
CSc1ccc(S(=O)(=O)N2CCN(Cc3ccc4c(c3)OCO4)CC2)cc1 | -10.0 | -21.3 | 7.94µM* | -16.2%
COc1ccc2c(c1)c1ncn(Cc3ccco3)c(=O)c1n2C | -29.2 | ? | 1.26µM* | ?
CC1(C)CC(=O)C2=C(C1)O[C@@]1(CCCCN3C(=O)c4ccccc4C3=O)Cc3cc(C#N)ccc3C2O1 | . | . | -13.5%[11.5 µM] | -1.8%[11.5 µM]
SMILES | CtBP-E1A blk | Six1-Eya2 inh | PKM2 activator | MBNL1 CUG block
O=C(CSC1=NNC(c2ccccn2)S1)Nc1ccc(C(F)(F)F)cc1 (configuration not stated) | -95.2* | -90.7* | -1.0% | 14.2%
O=c1oc2ccccc2c2c1C1O[C@](c3ccsc3)(Cc3c1ccc1ccccc31)O2 | . | . | 7.5%[11.5 µM] | 23.1%[11.5 µM]
O=S(=O)(Nc1cc(Sc2cccc3cccnc23)c(O)c2ccccc12)c1ccc(F)cc1 | -92.2* | -94.4* | ? | ?
O=[N+]([O-])c1ccc(Cl)c2cccnc12 | -1.9 | -10.8 | 1.4% | .
Cc1ccc(CNc2ccc(N3CCOCC3)cc2)cc1 | -12.6 | ? | 4.3% | 15.4%
CC(C)(C)c1nnc(N/N=C/c2cc(Br)ccc2O)n(N)c1=O | -93.9* | -90.2* | 4.9% | 10.9%
O=C(NCc1ccccc1)C1Cc2c(-c3ccc(Cl)cc3)ccnc2O1 (configuration not stated) | -0.9 | 0.0 | . | .
CN(C)C(=O)c1ccc(SC(=S)NCc2ccccc2)cc1 | 1.2 | 1.5 | . | .
COc1ccc(Cn2c(=O)[nH]c3cc(C(=O)N4CCN(Cc5ccccc5)CC4)ccc3c2=O)cc1 | -3.2 | -8.4 | 12.6µM* | -7.9%
O=C(/C=C/c1ccc(F)cc1)NC(=S)N1CCN(c2ccccn2)CC1 | -74.5* | -15.5 | -6.8% | .
CCC(=O)NC(c1ccc(C)cc1)c1cc([N+](=O)[O-])c2cccnc2c1O (configuration not stated) | -86.6* | -84.9* | 17.4% | .
CCc1nnc(N/N=C/c2ccc(O)c(OC)c2)n1N | -15.4 | -3.0 | 3.9% | 8.4%
COc1cc(OC)cc(C(=O)Oc2c(CN3CCOCC3)cc(Cl)c3cccnc23)c1 | ? | ? | -1.8% | .
C/C(=N\Nc1nc2ccccc2s1)c1cccs1 | -7.0 | -11.3 | -17.3% | -9.9%
COc1ccccc1-c1nc(SCC(=O)Nc2ccccc2F)n[nH]1 | 2.8 | 2.0 | 1.3% | -3.9%
CCCCNc1nc(C)nc2c1nc(-c1ccccc1)n2CCCN1CCCCC1C (configuration not stated) | . | . | -3.3% | .
CCOC(=O)N1CCN(c2cc(NCCC(=O)O)c3c4c(onc24)-c2ccccc2C3=O)CC1 | -69.9* | -69.3* | -43.5% | ?
CCCC(=O)NC(c1ccc(N(C)C)cc1)c1ccc2cccnc2c1O (configuration not stated) | -91.7* | -69.4* | -0.6% | 13.9%
CCOc1ccc(C(=O)CCNC(Cc2cnc[nH]2)C(=O)O)cc1 (configuration not stated) | -65.6* | ? | -2.2% | -0.1%
CC(=O)N1N=C(c2ccccc2OC(=O)/C=C/c2ccccc2)CC1c1ccccc1 (configuration not stated) | -79.9* | ? | 10.9% | -6.1%
COc1ccc(NC(=O)c2sc(=O)n(Cc3cccc(C(F)(F)F)c3)c2C)cc1OC | -26.2 | -27.5 | . | .
COc1ccc(CN2CCC[C@]3(N[C@H](c4ccccc4)[C@@H]4C(=O)N(Cc5ccccc5)C(=O)[C@@H]43)C2=O)cc1 | -3.6 | -3.5 | . | .
CC(=O)NC(C)(c1ccccc1)c1nc(-c2cnc3ccccc3c2)cs1 (configuration not stated) | -0.7 | -2.2 | . | .
COC(=O)C(C(C)=O)C1c2ccccc2C=C(C)N1C(=O)OC (configuration not stated) | . | . | -4.7%[11.5 µM] | .
COc1ccc(C(NC(=O)C(C)C)c2ccc3cccnc3c2O)cc1 (configuration not stated) | -93.4* | -88.8* | 0.0% | 13.1%
Cn1c(=O)cc2c3c(c(N4CCCCC4)ccc31)C(=O)c1ccccc1-2 | . | ? | -0.9% | ?

High-throughput results: PubChem BioAssay, National Center for Advancing Translational Sciences (NCATS)
